Four compounds from PubChem BioAssay can be followed below.

Values joined by “and” are separate entries in the source; they are usually repeats but may differ in a detail not shown here. Identical values can stand only once. Active and inactive are the calls of the source. Unless noted, the rule behind the calls is not given here.

A short description of test [1]: signal quenchers or enhancers, Cy5 substrate/SSB – biochemical, NIH Clinical Collection, E. coli SSB, artefact control for HCV NS3 helicase inhibitor project (AID 743268). The note with it: Cy5-oligo bound E. coli SSB, fluorescence interference.
Test [2] has as its system Hepatitis C virus NS3 helicase. Nature of the test: blockers of NS3h binding to DNA – biochemical, fluorescence polarization, NIH Clinical Collection, primary screen (AID 743270). The note with it: NS3 helicase binding to Cy5-dT15 DNA, stronger effect = higher value, concentration not given here. For orientation: Polarisation of emitted light reports the rotation of a fluorescent probe.

Test [3] concerns the target Single-stranded DNA-binding protein (Escherichia coli (strain K12)) (UniProt P0AGE0). Nature of the test: SSB-ssDNA binding inhibitors – biochemical, fluorescence polarization, NIH Clinical Collection, counter-screen for HCV NS3 helicase inhibitor project (AID 743271; in the data active = inhibition above about 28%). The note with it: E. coli SSB-DNA binding, stronger effect = higher value, concentration not given here.
Test [4] can be described thus: compounds distorting NS3 helicase fluorescence signal – biochemical, NIH Clinical Collection, artefact control for HCV NS3 helicase inhibitor project (AID 743272).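 Note: HCV NS3 helicase with a Cy5 labelled single stranded DNA probe.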 The note with it: fluorescence interference counterscreen, HCV NS3 helicase assay; stronger effect = lower value.
The nature of test [5]: Wnt pathway potentiators raising nuclear beta-catenin – imaging, WNT3A-conditioned medium, mouse C2C12, NPC library, primary screen (AID 1117326; in the data active = nuclear beta-catenin stimulation mostly above about 4.2%, no sharp cut-off; inactive = mostly below about 10%). The conditions noted are these: stronger effect = higher value.
Test [6] is described as follows: stimulators of insulin release from INS-1E, primary screen, cell-based, 5 mM glucose, NPC library (AID 1117329;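 active = compound raises insulin release from rat beta cells at 5 mM glucose, no numeric limit stated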). The conditions noted are these: rat INS-1E insulin secretion, at 10 µM, stronger effect = higher value.
Test [7] can be described thus: growth inhibition of GSK3B-pretreated HCT116 cells – cell-based, CellTiter-Glo, 0.2 to 20 µM (AID 1117336;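 active = compounds lowering colon cancer cell viability after pretreatment blocking the GSK3B kinase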). The note with it: HCT116 viability after GSK3B inhibitor, at 20 µM, stronger effect = higher value.
Test [8] in a line: inhibition of endothelial tube formation, primary screen, imaging, VEGF stimulated, CD31 staining, tube area, NPC library (AID 1117340;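 active = compound that reduces growth-factor-driven endothelial tube area in a mixed cell culture, no cutoff stated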). The conditions noted are these: VEGF-stimulated ADSC/ECFC co-culture, at 10 µM, stronger effect = higher value.
Test [9] in a line: GLP1 release stimulators, primary, NCI-H716, NPC library (AID 1117341;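 active = compound raises GLP1 secretion from the human gut endocrine cells, with no numeric limit stated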). The conditions noted are these: NCI-H716 cells, at 10 µM, stronger effect = higher value.
Test [10] is described as follows: HCT116 colon cancer cell growth inhibition, primary screen, CellTiter-Glo luminescence, NPC library (AID 1117342;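 active = compounds that lower survival of HCT116 colon cancer cells in the luminescence readout, no numeric limit stated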). The note with it: at 20 µM (top of the series).
The nature of test [11]: reduced SW480 viability measured with CellTiter-Glo, NPC library, primary (AID 1117343;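 active = compounds that lower viability of the colon cancer cells in the luminescence readout, with no numeric limit stated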). The conditions noted are these: CellTiter-Glo luminescence; at 20 µM (top of the series). In general terms: In ATP-based viability assays light output follows the ATP content of the culture.
Test [12] is described as follows: NPC library primary testing for decreased DLD-1 cell viability via CellTiter-Glo (AID 1117346;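 active = compounds that lower survival of DLD-1 colon cancer cells in the luminescence readout, no cutoff given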). The note with it: DLD-1 viability, CellTiter-Glo luminescence; at 20 µM (top of the series).
For test [13], the target named is 6-phosphogluconate dehydrogenase, decarboxylating (Homo sapiens) (UniProt P52209). Nature of the test: inhibition of human phosphogluconate dehydrogenase – biochemical, recombinant enzyme, NADPH absorbance, primary screen (AID 1159550;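 active = at least 20% inhibition of 6-phosphogluconate dehydrogenase activity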). The note with it: recombinant 6PGD, NADPH absorbance 341 nm; at 10 µM; stronger effect = higher value.
The nature of test [14]: EMT-state selective cytotoxicity in co-culture – imaging, PC-3E GFP, TEM4-18 mCherry, primary screen (AID 1345086;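 active = compounds killing one labelled cell type while sparing the other, by normalised counts and ratio limits, not self-fluorescent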;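 for all read-outs here: cells exposed to compound for 72 h before imaging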;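 for red/green cell ratio (normalised): normalised mesenchymal count divided by normalised epithelial count so high means epithelial killing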). The conditions noted are these: PC-3E GFP / TEM4-18 mCherry co-culture, imaging cell counts, at 1 µM; for red/green cell ratio (normalised): actives lie on both sides, counts scaled to control wells, 1 = unselective.
The nature of test [15]: MELAS cybrid and Rieske KO viability enhancers – cell-based, MELAS cybrids, Rieske KO mouse fibroblasts, CellTiter-Glo, primary screen (AID 1508586;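 active = mean z-score across replicates of 1.96 or higher in either the MELAS or the Rieske mutant cell line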;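 note: z relative to plate mean and SD of compound and empty wells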). The note with it: low glucose.
Test [16] addresses NAD(+) hydrolase SARM1 (Homo sapiens) (UniProt Q6SZW1). Nature of the test: blocking NAD cleavage by SARM1 SAM-TIR – cell lysate, NAD-Glo luminescence (AID 1508614;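 active = compound whose remaining NAD level is above about 45 nM, limit read from the data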;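 note: higher remaining NAD means stronger inhibition of SARM1 NADase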). The note with it: SAM-TIR HEK293T lysate NADase, at 1 µM, stronger effect = higher value.
Test [17] concerns the target Mitogen-activated protein kinase 7 (Homo sapiens) (UniProt Q13164). Nature of the test: Gal4-ERK5 driven luciferase induction – cell-based, HTS, primary screen (AID 1508626;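 active = luciferase signal above three times the same-plate solvent-only control wells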;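 note: luciferase driven by Gal4-ERK5 fusion binding five Gal4 sites before minimal TATA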). The note with it: HeLa Gal4-ERK5 transactivation, 18 h, at 5 µM, stronger effect = higher value.
A short description of test [18]: P. berghei load reduction in hepatocytes – cell-based, HepG2, luciferase luminescence, HepG2 viability, primary screen (AID 624349; in the data active = parasite load remaining mostly below about 12%, no sharp cut-off; inactive = mostly above about 10%;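 note: 100% = mean of DMSO negative control wells on the same plate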). The note with it: P. berghei liver stage in HepG2, luciferase luminescence, concentration not given here; parasite load remaining: stronger effect = lower value; viability: measured here: HepG2 viability without parasites.
Test [19] can be described thus: viability loss with induced miR-34 in A549 – imaging, A549 dox-inducible miR-34, nuclei and caspase counts, primary screen (AID 1347080;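 active = compounds whose cell count with miR-34 switched on is under 0.7 times the count with it off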). The note with it: A549 miR-34 inducible, Hoechst nuclei count, 48 h.
Another test deals with F380Y. Nature of the test: BK channel mutant inhibitors and activators – cell-based, U2OS BacMam, thallium flux, beta subunits, selectivity assay, profiling panel (AID 1259406;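 active = thallium flux through the channel raised or lowered by more than 3 SD from vehicle-only wells, actives on both sides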;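 note: initial slope of Thallos dye fluorescence rise after thallium is added; log ratio against the mean of 0.3% DMSO vehicle wells on the same plate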). The conditions noted are these: U2OS BacMam BK variants, at 30 µM.
[20] abbreviates: measured here: epithelial PC-3E GFP cell survival.
Where [21] appears, read: measured here: mesenchymal TEM4-18 mCherry cell survival.
[22] abbreviates: MELAS cybrid survival, CellTiter-Glo 48 h, stronger effect = higher value.
[23] abbreviates: Rieske KO mouse fibroblast survival, CellTiter-Glo 72 h.
The mark [24] stands for this setting: stronger effect = lower value, cell number ratio, induced over uninduced.
The mark [25] stands for this setting: measured here: relative caspase fold change +Dox/-Dox.
Where [26] appears, read: measured here: total cells with miR-34 induction, stronger effect = lower value.
Setting [27] is: measured here: total cells without miR-34 induction.

Sequence of Mitogen-activated protein kinase 7 (Homo sapiens) (Q13164 whole entry, looked up, the tested form may be a part): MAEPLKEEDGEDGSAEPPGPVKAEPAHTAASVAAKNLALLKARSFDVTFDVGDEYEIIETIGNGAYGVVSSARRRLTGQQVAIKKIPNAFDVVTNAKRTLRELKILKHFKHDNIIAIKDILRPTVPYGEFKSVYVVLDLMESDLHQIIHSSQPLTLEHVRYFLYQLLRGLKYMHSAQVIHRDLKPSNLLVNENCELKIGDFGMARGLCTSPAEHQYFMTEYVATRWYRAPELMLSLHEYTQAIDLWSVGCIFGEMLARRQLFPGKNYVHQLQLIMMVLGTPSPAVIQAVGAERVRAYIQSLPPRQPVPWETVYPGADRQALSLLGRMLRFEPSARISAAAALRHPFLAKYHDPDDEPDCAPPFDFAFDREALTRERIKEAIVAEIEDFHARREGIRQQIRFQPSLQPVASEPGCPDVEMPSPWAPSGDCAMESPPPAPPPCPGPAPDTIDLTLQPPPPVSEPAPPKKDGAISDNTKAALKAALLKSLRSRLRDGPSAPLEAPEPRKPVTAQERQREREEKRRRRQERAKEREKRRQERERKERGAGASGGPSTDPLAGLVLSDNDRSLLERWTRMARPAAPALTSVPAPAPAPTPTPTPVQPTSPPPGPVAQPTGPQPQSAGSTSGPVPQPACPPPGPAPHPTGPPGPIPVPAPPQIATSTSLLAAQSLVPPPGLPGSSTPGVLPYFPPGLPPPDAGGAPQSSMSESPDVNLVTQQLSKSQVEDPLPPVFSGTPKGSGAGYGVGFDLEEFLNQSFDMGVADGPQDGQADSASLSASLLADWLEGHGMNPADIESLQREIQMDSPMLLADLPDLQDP
Sequence of 6-phosphogluconate dehydrogenase, decarboxylating (Homo sapiens) (P52209 whole entry, looked up): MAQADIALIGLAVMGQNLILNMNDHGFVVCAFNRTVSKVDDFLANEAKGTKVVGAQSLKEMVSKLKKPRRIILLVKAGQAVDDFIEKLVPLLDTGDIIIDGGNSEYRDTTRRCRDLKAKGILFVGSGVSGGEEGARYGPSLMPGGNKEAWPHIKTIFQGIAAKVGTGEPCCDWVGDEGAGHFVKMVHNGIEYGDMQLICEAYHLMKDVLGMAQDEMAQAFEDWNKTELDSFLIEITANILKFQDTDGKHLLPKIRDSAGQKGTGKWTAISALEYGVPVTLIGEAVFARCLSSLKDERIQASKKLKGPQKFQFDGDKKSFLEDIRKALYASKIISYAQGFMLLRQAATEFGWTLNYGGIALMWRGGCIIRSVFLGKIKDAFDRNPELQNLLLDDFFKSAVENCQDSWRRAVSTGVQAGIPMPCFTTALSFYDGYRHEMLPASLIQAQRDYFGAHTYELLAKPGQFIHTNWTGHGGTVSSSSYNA
Sequence of NAD(+) hydrolase SARM1 (Homo sapiens) (Q6SZW1 whole entry, looked up, the tested form may be a part): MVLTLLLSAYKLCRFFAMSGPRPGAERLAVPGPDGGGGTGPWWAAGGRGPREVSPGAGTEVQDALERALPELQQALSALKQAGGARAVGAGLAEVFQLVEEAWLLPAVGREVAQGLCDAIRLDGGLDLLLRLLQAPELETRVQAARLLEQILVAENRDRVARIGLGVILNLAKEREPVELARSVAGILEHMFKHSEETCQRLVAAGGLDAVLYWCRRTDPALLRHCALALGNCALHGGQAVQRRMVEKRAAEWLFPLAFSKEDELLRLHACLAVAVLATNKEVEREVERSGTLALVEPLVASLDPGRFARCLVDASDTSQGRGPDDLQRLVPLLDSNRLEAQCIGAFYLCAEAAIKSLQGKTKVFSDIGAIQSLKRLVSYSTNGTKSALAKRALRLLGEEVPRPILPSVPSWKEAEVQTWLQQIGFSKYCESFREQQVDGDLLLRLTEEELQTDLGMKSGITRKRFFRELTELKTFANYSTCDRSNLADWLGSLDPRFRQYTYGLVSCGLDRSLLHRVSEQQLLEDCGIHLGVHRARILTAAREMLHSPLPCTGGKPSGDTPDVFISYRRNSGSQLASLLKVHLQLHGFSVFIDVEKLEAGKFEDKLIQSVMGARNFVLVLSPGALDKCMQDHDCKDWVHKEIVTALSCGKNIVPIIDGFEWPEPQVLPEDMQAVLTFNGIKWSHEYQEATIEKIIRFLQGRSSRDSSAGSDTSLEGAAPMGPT

Turning to `CCCCc1oc2ccccc2c1C(=O)c1cc(I)c(OCCN(CC)CC)c(I)c1`, the fluorescence ratio is 0.96 (inactive) in [1] and 0.95 (inactive) in [4]. Moreover, the values for the inhibition in test [2], in test [3] and in test [13] were -1.97% (inactive), 1.97% (inactive) and 7.85% (inactive), respectively. Moreover, the nuclear beta-catenin stimulation in [5] (at 10 µM) was 71.4% (active); in test [5] (stimulation, at 2 µM), 0.8%. Moreover, the insulin secretion stimulation in test [6] is 0.6% (inactive). Further, the viability decrease in test [7] was 103% (active). Further, the tube area decrease in test [8] was 110% (active). In test [9], the GLP1 secretion stimulation was 3.9% (inactive). The inhibition of viability in test [10] is 102% (active). Besides, the viability decrease (inhibition) in test [11] is 129% (active); in test [12], 105% (active). Moreover, the red/green cell ratio (normalised) in test [14] was 1.08 (inactive). Also, the normalised cell number in test [14] (setting [20]) is 1.02; in test [14] (setting [21]), 1.1. For the same compound, the z-score in [15] (setting [22]) was -0.425 (inactive) and -1.46 (inactive) and 0.238 (inactive); in test [15] (setting [23]), 0.341 and -0.317 and -0.0304. Moreover, the remaining NAD in test [16] was 10 nM (inactive). For the same compound, in test [17], the luciferase signal is 44 AU (inactive).
As to `CC(=O)OCC(=O)[C@@]1(O)CC[C@H]2[C@@H]3CCC4=CC(=O)CC[C@]4(C)[C@H]3C(=O)C[C@@]21C`, in test [18], the parasite load remaining was 71.9% (inactive). The viability (in general, a read-out of living cells in per cent, often relative to untreated cells) in test [18] was 95.8%. In addition, the fluorescence ratio was 1.07 (inactive) in test [1] and 1.01 (inactive) in test [4]. Further, the inhibition (commonly the change of the read-out against control, counted positive when it falls) is -0.45% (inactive) in test [2], -0.48% (inactive) in test [3] and -3.27% (inactive) in test [13]. In addition, the nuclear beta-catenin stimulation in test [5] (at 10 µM) is 1.3% (inactive); in test [5] (stimulation, at 2 µM), 0.9%. Moreover, the insulin secretion stimulation in test [6] was 2.1% (inactive). Further, the viability decrease in test [7] was 3.8% (inactive). For the same compound, in [8], the tube area decrease is -2.1% (inactive). Further, in [9], the GLP1 secretion stimulation was 7% (inactive). For the same compound, the inhibition of viability in test [10] is -5.5% (inactive). Further, the viability decrease (inhibition) in test [11] was -2.6% (inactive); in test [12], -11.3% (inactive). Also, the fold change is 0.993 (inactive) and 0.93 (inactive) in test [19] (setting [24]); 1.87 and 1.55 in test [19] (setting [25]). Besides, the cell count in test [19] (setting [26]) is 10600 and 10400; in test [19] (setting [27]), 10700 and 11200. In test [16], the remaining NAD is 10 nM (inactive). Besides, in test [17], the luciferase signal is 28 AU (inactive). Besides, the log fold change Tl+ flux in the test on F380Y is -0.00173 (inactive).
Take `CC(=O)OCC(=O)[C@@]1(O)CC[C@H]2[C@@H]3CCC4=CC(=O)C=C[C@]4(C)[C@H]3[C@@H](O)C[C@@]21C`: in test [18], the parasite load remaining is 83.8% (inactive). In [18], this compound returned a viability of 90.8%. Besides, the fluorescence ratio was 0.95 (inactive) in [1] and 0.91 (inactive) in [4]. In addition, the inhibition in test [2] is -5% (inactive); in [3], -0.48% (inactive); in test [13] it was 20% (inactive). For the same compound, the nuclear beta-catenin stimulation was 1.2% (inactive) in test [5] (at 10 µM) and 0% in [5] (stimulation, at 2 µM). In addition, the insulin secretion stimulation in test [6] was 1% (inactive). The viability decrease in test [7] was 6.6% (inactive). Moreover, the tube area decrease in test [8] is 5.5% (inactive). For the same compound, the GLP1 secretion stimulation in test [9] was 1.2% (inactive). For the same compound, in test [10], the inhibition of viability is -4.6% (inactive). Also, the viability decrease (inhibition) in [11] was -9.3% (inactive); in test [12], -10.8% (inactive). The fold change in test [19] (setting [24]) was 0.981 (inactive); in test [19] (setting [25]) it was 0.792. The cell count in test [19] (setting [26]) stood at 8020; in [19] (setting [27]), 8180. Moreover, the remaining NAD in test [16] was 10 nM (inactive). In addition, the luciferase signal in test [17] is 60 AU (inactive). The log fold change Tl+ flux with F380Y was 0.0438 (inactive).
For the compound `CCN(CC)C(=S)SSC(=S)N(CC)CC`, the fluorescence ratio was 0.98 (inactive) in test [1] and 0.99 (inactive) in [4]. The inhibition is -1.19% (inactive) in test [2], -1.64% (inactive) in [3] and 1.47% (inactive) in [13]. Also, the nuclear beta-catenin stimulation in test [5] (at 10 µM) is 5.4% (inactive); in test [5] (stimulation, at 2 µM), 2.3%. In addition, the insulin secretion stimulation in [6] was 4.8% (inactive). In test [7], the viability decrease was 9.9% (inactive). Further, in test [8], the tube area decrease was 35.6% (inactive). Also, the GLP1 secretion stimulation in test [9] was 6.3% (inactive). Further, the inhibition of viability in test [10] is 18.6% (inactive). In addition, the viability decrease (inhibition) was 39.4% (inactive) in test [11] and 30.8% (inactive) in test [12]. In addition, in test [14], the red/green cell ratio (normalised) was 0.63 (inactive). In addition, the normalised cell number was found to be 0.27 in [14] (setting [20]) and 0.17 in test [14] (setting [21]). For the same compound, the z-score was -0.351 (inactive) and 0.325 and -1.17 in test [15] (setting [22]); -4.19 and 10.8 and 3.81 in [15] (setting [23]). Moreover, in test [16], the remaining NAD was 10 nM (inactive). Moreover, the luciferase signal in test [17] is 16 AU (inactive). The log fold change Tl+ flux in the test on F380Y was -0.0143 (inactive).
